Source: the supplement of paper PMC10849652
Of roughly 7,900 targets only a part is listed; those with a hit were picked by preference. About 0.6% of all pairs of compound and target were hits. Values without a mark were called inactive.

How the values were obtained:
Test in all cases: log2 fold change, soluble protein after heating vs DMSO (PISA); higher = thermal stabilisation; K562 cells, 10 uM, 30 min; active = over 0.2 and 3.5 SD of the protein, either way, in both replicates (recomputed)
erlotinib = compound: C#Cc1cccc(Nc2ncnc3cc(OCCOC)c(OCCOC)cc23)c1 [erlotinib]
Method in brief: (§1)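 K562 cells at 2×10^6 cells/mL were treated for 30 min with 10 μM compound, and aliquots were heated for 3 min over 48°C-58°C before pooling. Extraction used PBS with 0.5% NP-40 at 4°C, and soluble protein was the supernatant after 21,000xg for 90 min, measured by TMTpro 16plex LC-MS/MS with channel sums equalised. Thermal stability values, relative to control samples and from duplicates, are log2 fold changes.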

[1] = compound: C/C(=N\NC(=O)C1=CC(=CC=C1)S(=O)(=O)N2CCOCC2)/C3=C(C=CC(=C3)Cl)O
Method in brief: as §1

[2] = compound: C1=CC(=C(C=C1Cl)C2=NC3=NC=CN=C3C(=N2)NC4=CC=NC=C4)F
Method in brief: as §1

[3] = compound: C1=CC(=CC=C1C2=NC3=C(N2)C=C(C=C3)C(=O)N)OC4=CC=C(C=C4)Cl
Method in brief: as §1

[4] = compound: C1=CC2=C(C=CC(=C2)/C=C\3/C(=O)NC(=NCC4=CC=CS4)S3)N=C1
Method in brief: as §1

[5] = compound: C1=CC2=NC=CN=C2C=C1/C=C/3\C(=O)NC(=O)S3
Method in brief: as §1

[6] = compound: C1=CC=C(C=C1)C2=NC(=C(N2)C3=CC=NC=C3)C4=CC(=C(C=C4)Cl)O
Method in brief: as §1

[7] = compound: C1=CC=C2C(=C1)C3=NNC4=CC=CC(=C43)C2=O
Method in brief: as §1

[8] = compound: C1CCN(C1)C(=O)NC2=CC=CC(=C2)NC3=NC=C(C(=N3)NCCC4=CN=CN4)Br
Method in brief: as §1

[9] = compound: C1CN(CCC1(CC2=CC=C(C=C2)Cl)N)C3=NC=NC4=C3C=CN4
Method in brief: as §1

PDCD6 (UniProt O75340)
UniProt O75340, sequence (O75340 whole entry, looked up): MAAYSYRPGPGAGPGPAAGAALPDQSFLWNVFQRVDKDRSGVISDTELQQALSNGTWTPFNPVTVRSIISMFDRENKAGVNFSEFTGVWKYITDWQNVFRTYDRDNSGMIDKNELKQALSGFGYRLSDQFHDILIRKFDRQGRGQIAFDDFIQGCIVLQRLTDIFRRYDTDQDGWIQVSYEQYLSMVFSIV
log2 fold change (erlotinib): -0.006
log2 fold change [1]: 0.038
log2 fold change [2]: 0.066
log2 fold change [3]: 0.004
log2 fold change [4]: 0.034
log2 fold change [5]: 0.02
log2 fold change [6]: -0.061
log2 fold change [7]: 0.029
log2 fold change [8]: 0.024
log2 fold change [9]: -0.048

PIK3CB (UniProt P42338)
log2 fold change (erlotinib): 0.07
log2 fold change [1]: 0.018
log2 fold change [2]: 0.002
log2 fold change [3]: -0.022
log2 fold change [4]: 0.081
log2 fold change [5]: 0.09
log2 fold change [6]: 0.032
log2 fold change [7]: 0.014
log2 fold change [8]: -0.016
log2 fold change [9]: 0.004

PKN2 (UniProt Q16513)
log2 fold change (erlotinib): 0.067
log2 fold change [1]: 0.073
log2 fold change [2]: -0.019
log2 fold change [3]: -0.075
log2 fold change [4]: 0.076
log2 fold change [5]: -0.075
log2 fold change [6]: 0.07
log2 fold change [7]: -0.031
log2 fold change [8]: -0.033
log2 fold change [9]: -0.209

PTRHD1 (UniProt Q6GMV3)
UniProt Q6GMV3, sequence (Q6GMV3 whole entry, looked up): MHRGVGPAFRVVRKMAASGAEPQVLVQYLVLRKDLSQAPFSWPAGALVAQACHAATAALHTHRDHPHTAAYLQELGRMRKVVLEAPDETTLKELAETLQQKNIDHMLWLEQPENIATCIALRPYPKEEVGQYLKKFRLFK
log2 fold change (erlotinib): -0.002
log2 fold change [1]: 0.005
log2 fold change [2]: 0.37 (active)
log2 fold change [3]: 0.046
log2 fold change [4]: 0.134
log2 fold change [5]: 0.045
log2 fold change [6]: 0.121
log2 fold change [7]: -0.032
log2 fold change [8]: -0.017
log2 fold change [9]: -0.012

PNN (UniProt Q9H307)
log2 fold change (erlotinib): 0.007
log2 fold change [1]: -0.001
log2 fold change [2]: 0.032
log2 fold change [3]: 0.024
log2 fold change [4]: 0.025
log2 fold change [5]: 0.085
log2 fold change [6]: -0.107
log2 fold change [7]: -0.11

PDPK1 (UniProt O15530)
log2 fold change (erlotinib): 0.02
log2 fold change [1]: 0.083
log2 fold change [2]: 0.026
log2 fold change [3]: 0.064
log2 fold change [4]: 0.068
log2 fold change [5]: -0.029
log2 fold change [6]: 0.045
log2 fold change [7]: 0.007
log2 fold change [8]: 0.087
log2 fold change [9]: 0.028

PTP4A2 (UniProt Q12974)
UniProt Q12974, sequence (Q12974 whole entry, looked up): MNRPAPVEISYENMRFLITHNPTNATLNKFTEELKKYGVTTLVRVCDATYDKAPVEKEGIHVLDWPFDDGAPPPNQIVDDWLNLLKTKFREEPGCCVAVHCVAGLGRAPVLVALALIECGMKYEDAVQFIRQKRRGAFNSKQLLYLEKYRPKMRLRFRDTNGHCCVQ
log2 fold change (erlotinib): -0.054
log2 fold change [1]: 0.03
log2 fold change [2]: 0.134
log2 fold change [3]: 0.049
log2 fold change [4]: 0.018
log2 fold change [5]: -0.051
log2 fold change [6]: 0.205
log2 fold change [7]: -0.125
log2 fold change [8]: -0.029
log2 fold change [9]: -0.097

PDE2A (UniProt O00408)
UniProt O00408, sequence (O00408 whole entry, looked up): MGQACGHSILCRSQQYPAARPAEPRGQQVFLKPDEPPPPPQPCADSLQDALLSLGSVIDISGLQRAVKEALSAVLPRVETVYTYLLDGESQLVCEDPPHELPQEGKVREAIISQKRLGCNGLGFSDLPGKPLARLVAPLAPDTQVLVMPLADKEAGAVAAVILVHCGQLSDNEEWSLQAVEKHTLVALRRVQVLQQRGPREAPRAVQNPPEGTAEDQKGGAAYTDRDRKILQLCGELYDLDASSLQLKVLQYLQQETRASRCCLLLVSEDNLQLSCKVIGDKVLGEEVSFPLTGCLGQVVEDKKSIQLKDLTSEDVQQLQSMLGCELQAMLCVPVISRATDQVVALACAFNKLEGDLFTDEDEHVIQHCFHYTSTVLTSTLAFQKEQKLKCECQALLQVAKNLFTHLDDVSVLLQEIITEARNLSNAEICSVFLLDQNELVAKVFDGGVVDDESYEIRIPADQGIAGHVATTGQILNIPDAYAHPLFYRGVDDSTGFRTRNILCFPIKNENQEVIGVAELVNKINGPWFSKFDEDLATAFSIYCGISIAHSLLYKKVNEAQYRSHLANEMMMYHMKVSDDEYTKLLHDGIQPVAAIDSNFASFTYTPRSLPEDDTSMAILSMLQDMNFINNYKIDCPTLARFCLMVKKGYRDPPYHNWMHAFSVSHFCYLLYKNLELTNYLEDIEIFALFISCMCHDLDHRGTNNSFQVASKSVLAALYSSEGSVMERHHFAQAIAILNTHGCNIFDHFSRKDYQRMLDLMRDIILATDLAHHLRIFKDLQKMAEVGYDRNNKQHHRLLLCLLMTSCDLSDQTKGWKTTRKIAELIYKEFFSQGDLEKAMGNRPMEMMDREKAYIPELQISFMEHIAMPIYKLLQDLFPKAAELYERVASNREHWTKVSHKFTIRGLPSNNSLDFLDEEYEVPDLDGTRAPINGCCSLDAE
log2 fold change (erlotinib): -0.055
log2 fold change [1]: -0.521 (active)
log2 fold change [2]: -0.011
log2 fold change [3]: -0.034
log2 fold change [4]: 0.161
log2 fold change [5]: -0.099
log2 fold change [6]: 0.137
log2 fold change [7]: 0.113
log2 fold change [8]: -0.077
log2 fold change [9]: 0.184

PGM3 isoform 4 (UniProt O95394)
log2 fold change (erlotinib): 0.001
log2 fold change [1]: 0.094
log2 fold change [2]: 0.045
log2 fold change [3]: 0.103
log2 fold change [4]: 0.092
log2 fold change [5]: 0.001
log2 fold change [6]: 0.042
log2 fold change [7]: 0.064
log2 fold change [8]: -0.005
log2 fold change [9]: -0.053

PTPMT1 (UniProt Q8WUK0)
log2 fold change (erlotinib): -0.009
log2 fold change [1]: -0.017
log2 fold change [2]: 0.202
log2 fold change [3]: 0.053
log2 fold change [4]: 0.009
log2 fold change [5]: 0.015
log2 fold change [6]: 0.03
log2 fold change [7]: 0.013
log2 fold change [8]: -0.001
log2 fold change [9]: -0.045

PGGT1B (UniProt P53609)
log2 fold change (erlotinib): 0.024
log2 fold change [1]: 0.036
log2 fold change [2]: 0.114
log2 fold change [3]: 0.006
log2 fold change [4]: 0.049
log2 fold change [5]: -0.002
log2 fold change [6]: 0.021
log2 fold change [7]: -0.036
log2 fold change [8]: 0.054
log2 fold change [9]: 0.027

PPID (UniProt Q08752)
log2 fold change (erlotinib): 0.114
log2 fold change [1]: 0.111
log2 fold change [2]: -0.01
log2 fold change [3]: -0.021
log2 fold change [4]: 0.075
log2 fold change [5]: 0.007
log2 fold change [6]: 0.095
log2 fold change [7]: 0.021
log2 fold change [8]: -0.076
log2 fold change [9]: -0.118

PRKCD (UniProt Q05655)
log2 fold change (erlotinib): -0.01
log2 fold change [1]: 0.004
log2 fold change [2]: 0.028
log2 fold change [3]: 0.065
log2 fold change [4]: 0.016
log2 fold change [5]: 0.044
log2 fold change [6]: -0.006
log2 fold change [7]: -0.008
log2 fold change [8]: 0.009
log2 fold change [9]: -0.001

PEX16 isoform 2 (UniProt Q9Y5Y5)
UniProt Q9Y5Y5, sequence (Q9Y5Y5 whole entry, looked up): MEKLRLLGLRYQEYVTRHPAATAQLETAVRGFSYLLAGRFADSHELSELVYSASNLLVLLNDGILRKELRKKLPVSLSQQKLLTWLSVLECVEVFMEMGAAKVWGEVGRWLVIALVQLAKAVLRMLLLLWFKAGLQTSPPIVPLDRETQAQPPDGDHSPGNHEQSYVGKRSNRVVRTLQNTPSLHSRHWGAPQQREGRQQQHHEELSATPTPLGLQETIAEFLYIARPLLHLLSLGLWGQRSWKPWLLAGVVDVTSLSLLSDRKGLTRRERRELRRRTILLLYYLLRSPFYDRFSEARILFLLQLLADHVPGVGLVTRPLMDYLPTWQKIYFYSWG
log2 fold change (erlotinib): 0.081
log2 fold change [1]: -0.044
log2 fold change [2]: 0.147
log2 fold change [3]: 0.013
log2 fold change [4]: 0.085
log2 fold change [5]: 0.06
log2 fold change [6]: 0.008
log2 fold change [7]: -0.004
log2 fold change [8]: -0.031
log2 fold change [9]: 0.051

PDCD4 (UniProt Q53EL6)
UniProt Q53EL6, sequence (Q53EL6 whole entry, looked up): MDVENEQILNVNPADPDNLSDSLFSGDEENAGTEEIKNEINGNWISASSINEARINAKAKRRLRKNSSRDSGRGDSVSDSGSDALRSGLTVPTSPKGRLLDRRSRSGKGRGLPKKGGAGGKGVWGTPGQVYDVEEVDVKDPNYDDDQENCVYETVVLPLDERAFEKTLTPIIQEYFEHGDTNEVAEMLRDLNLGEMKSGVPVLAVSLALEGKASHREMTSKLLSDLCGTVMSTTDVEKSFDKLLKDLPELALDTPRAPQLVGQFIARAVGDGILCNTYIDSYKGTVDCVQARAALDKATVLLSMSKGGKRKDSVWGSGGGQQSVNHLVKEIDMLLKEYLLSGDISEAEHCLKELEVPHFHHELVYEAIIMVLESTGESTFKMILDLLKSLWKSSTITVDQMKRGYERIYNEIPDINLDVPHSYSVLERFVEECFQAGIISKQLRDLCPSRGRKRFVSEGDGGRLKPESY
log2 fold change (erlotinib): 0.107
log2 fold change [1]: -0.041
log2 fold change [2]: 0.14
log2 fold change [3]: -0.051
log2 fold change [4]: 0.16
log2 fold change [5]: 0.145
log2 fold change [6]: 0.072
log2 fold change [7]: 0.108
log2 fold change [8]: 0.024
log2 fold change [9]: 0.027

PSME4 (UniProt Q14997)
UniProt Q14997, sequence (Q14997 whole entry, looked up): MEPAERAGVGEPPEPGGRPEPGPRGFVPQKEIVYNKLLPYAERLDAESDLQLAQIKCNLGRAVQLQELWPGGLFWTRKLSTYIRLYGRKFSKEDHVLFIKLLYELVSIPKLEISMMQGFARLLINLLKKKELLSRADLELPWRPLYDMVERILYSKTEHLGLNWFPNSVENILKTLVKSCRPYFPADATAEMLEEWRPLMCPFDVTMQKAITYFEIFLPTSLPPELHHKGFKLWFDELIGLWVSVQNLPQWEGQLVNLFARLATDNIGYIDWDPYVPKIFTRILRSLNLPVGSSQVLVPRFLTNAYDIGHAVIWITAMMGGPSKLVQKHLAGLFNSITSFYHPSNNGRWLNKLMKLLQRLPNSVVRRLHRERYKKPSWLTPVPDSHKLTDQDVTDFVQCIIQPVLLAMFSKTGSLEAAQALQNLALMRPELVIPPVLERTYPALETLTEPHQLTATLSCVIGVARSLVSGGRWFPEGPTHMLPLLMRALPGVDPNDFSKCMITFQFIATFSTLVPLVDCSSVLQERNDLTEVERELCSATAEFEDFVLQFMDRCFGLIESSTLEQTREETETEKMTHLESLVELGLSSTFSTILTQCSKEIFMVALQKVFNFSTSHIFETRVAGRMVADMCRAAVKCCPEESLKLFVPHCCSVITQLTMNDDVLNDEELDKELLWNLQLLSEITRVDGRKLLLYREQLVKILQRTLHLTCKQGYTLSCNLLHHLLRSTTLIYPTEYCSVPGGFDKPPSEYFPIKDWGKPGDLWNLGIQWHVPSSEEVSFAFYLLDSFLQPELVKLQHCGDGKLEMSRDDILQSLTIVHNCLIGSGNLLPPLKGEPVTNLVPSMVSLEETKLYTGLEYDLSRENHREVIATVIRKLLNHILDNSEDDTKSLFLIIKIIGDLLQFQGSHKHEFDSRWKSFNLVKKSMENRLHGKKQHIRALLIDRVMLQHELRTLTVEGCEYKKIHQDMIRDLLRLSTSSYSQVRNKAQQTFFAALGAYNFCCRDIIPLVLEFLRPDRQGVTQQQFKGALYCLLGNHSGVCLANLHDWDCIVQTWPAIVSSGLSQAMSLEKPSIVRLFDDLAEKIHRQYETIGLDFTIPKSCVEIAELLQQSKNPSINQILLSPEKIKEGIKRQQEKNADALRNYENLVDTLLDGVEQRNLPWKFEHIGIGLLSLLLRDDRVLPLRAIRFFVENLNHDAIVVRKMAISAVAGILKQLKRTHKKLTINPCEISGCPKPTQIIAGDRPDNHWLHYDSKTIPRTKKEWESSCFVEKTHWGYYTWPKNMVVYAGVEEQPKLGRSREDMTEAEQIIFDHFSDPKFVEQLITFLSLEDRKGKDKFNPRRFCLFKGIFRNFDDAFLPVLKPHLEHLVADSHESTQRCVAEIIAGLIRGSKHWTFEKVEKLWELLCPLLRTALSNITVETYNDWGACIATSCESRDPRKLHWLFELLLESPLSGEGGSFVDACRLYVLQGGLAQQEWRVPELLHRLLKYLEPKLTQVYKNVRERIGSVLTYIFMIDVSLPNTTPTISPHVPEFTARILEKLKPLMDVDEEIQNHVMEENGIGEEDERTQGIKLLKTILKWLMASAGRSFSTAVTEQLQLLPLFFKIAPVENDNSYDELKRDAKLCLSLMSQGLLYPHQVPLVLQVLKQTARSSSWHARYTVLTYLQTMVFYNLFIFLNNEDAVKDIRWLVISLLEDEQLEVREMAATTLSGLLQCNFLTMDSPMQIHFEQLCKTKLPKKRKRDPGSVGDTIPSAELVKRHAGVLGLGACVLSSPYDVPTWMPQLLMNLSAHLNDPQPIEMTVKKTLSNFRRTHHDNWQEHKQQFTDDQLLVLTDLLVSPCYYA
log2 fold change (erlotinib): -0.011
log2 fold change [1]: 0.017
log2 fold change [2]: -0.028
log2 fold change [3]: 0.065
log2 fold change [4]: 0.055
log2 fold change [5]: 0.022
log2 fold change [6]: -0.007
log2 fold change [7]: 0.027
log2 fold change [8]: 0.008
log2 fold change [9]: 0.014

PIR (UniProt O00625)
log2 fold change (erlotinib): -0.027
log2 fold change [1]: -0.058
log2 fold change [2]: 0.025
log2 fold change [3]: 0.464 (active)
log2 fold change [4]: 0.111
log2 fold change [5]: 0.031
log2 fold change [6]: -0.027
log2 fold change [7]: 0.225 (active)
log2 fold change [8]: -0.053
log2 fold change [9]: -0.002

PSMD11 (UniProt O00231)
log2 fold change (erlotinib): -0.097
log2 fold change [1]: -0.023
log2 fold change [2]: -0.039
log2 fold change [3]: 0.007
log2 fold change [4]: -0.035
log2 fold change [5]: -0.035
log2 fold change [6]: 0.058
log2 fold change [7]: 0.047
log2 fold change [8]: -0.033
log2 fold change [9]: -0.026

PSMB6 (UniProt P28072)
log2 fold change (erlotinib): -0.067
log2 fold change [1]: -0.079
log2 fold change [2]: -0.024
log2 fold change [3]: -0.001
log2 fold change [4]: -0.068
log2 fold change [5]: -0.006
log2 fold change [6]: -0.046
log2 fold change [7]: -0.012
log2 fold change [8]: 0.011
log2 fold change [9]: 0.042

PCTP (UniProt Q9UKL6)
log2 fold change (erlotinib): 0.035
log2 fold change [1]: -0.04
log2 fold change [2]: 0.065
log2 fold change [3]: 0.046
log2 fold change [4]: 0.057
log2 fold change [5]: 0.076
log2 fold change [6]: 0.012
log2 fold change [7]: 0.002
log2 fold change [8]: 0.049
log2 fold change [9]: -0.035

PYGB (UniProt P11216)
log2 fold change (erlotinib): -0.047
log2 fold change [1]: -0.022
log2 fold change [2]: -0.003
log2 fold change [3]: 0.087
log2 fold change [4]: 0.11
log2 fold change [5]: 0.008
log2 fold change [6]: -0.011
log2 fold change [7]: 0.039
log2 fold change [8]: 0.009
log2 fold change [9]: -0.028

PSMC4 (UniProt P43686)
UniProt P43686, sequence (P43686 whole entry, looked up): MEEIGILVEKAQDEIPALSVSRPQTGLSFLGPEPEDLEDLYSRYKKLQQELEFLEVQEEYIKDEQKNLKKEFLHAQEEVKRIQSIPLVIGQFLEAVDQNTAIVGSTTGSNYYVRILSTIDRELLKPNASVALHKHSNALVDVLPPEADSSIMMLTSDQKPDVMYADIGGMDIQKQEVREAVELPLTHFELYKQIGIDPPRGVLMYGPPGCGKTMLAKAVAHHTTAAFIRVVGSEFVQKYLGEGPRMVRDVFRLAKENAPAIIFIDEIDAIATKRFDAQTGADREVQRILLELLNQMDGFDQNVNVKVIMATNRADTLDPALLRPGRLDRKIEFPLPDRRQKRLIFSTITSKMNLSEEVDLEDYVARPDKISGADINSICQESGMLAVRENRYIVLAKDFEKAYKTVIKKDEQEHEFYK
log2 fold change (erlotinib): -0.05
log2 fold change [1]: -0.092
log2 fold change [2]: -0.052
log2 fold change [3]: -0.004
log2 fold change [4]: -0.023
log2 fold change [5]: -0.032
log2 fold change [6]: -0.011
log2 fold change [7]: 0.006
log2 fold change [8]: 0.04
log2 fold change [9]: -0.041

PCGF2 (UniProt P35227)
UniProt P35227, sequence (P35227 whole entry, looked up): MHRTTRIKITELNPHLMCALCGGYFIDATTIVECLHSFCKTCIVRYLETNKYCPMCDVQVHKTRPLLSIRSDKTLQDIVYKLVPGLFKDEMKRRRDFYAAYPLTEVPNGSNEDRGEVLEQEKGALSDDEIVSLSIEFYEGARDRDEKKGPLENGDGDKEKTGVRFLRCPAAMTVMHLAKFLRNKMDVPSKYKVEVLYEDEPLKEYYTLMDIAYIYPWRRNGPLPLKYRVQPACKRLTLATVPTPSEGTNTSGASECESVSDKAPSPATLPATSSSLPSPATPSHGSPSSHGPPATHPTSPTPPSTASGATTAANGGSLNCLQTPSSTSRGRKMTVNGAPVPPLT
log2 fold change (erlotinib): 0.11
log2 fold change [1]: 0.037
log2 fold change [2]: 0.001
log2 fold change [3]: -0.013
log2 fold change [4]: 0.177
log2 fold change [5]: -0.023
log2 fold change [6]: 0.053
log2 fold change [7]: -0.002
log2 fold change [8]: -0.057
log2 fold change [9]: -0.061

PBK (UniProt Q96KB5)
log2 fold change (erlotinib): 0.103
log2 fold change [1]: 0.117
log2 fold change [2]: -0.054
log2 fold change [3]: -0.037
log2 fold change [4]: 0.083
log2 fold change [5]: 0.028
log2 fold change [6]: 0.067
log2 fold change [7]: 0.016
log2 fold change [8]: -0.052
log2 fold change [9]: -0.105

PLCL1 (UniProt Q15111)
log2 fold change (erlotinib): 0.136
log2 fold change [1]: -0.122
log2 fold change [2]: 0.117
log2 fold change [3]: 0.095
log2 fold change [4]: -0.042
log2 fold change [5]: 0.007
log2 fold change [6]: 0.098
log2 fold change [7]: 0.051
log2 fold change [8]: 0
log2 fold change [9]: -0.376

PYGL (UniProt P06737)
log2 fold change (erlotinib): -0.012
log2 fold change [1]: -0.008
log2 fold change [2]: 0.001
log2 fold change [3]: 0.037
log2 fold change [4]: 0.047
log2 fold change [5]: -0.007
log2 fold change [6]: -0.02
log2 fold change [7]: 0.008
log2 fold change [8]: -0.004
log2 fold change [9]: 0.08

PRKCQ (UniProt Q04759)
log2 fold change (erlotinib): 0.036
log2 fold change [1]: 0.047
log2 fold change [2]: 0.024
log2 fold change [3]: 0.03
log2 fold change [4]: 0.093
log2 fold change [5]: 0.012
log2 fold change [6]: 0.012
log2 fold change [7]: -0.008
log2 fold change [8]: -0.007
log2 fold change [9]: -0.061

PTPA (UniProt A6PVN8)
log2 fold change (erlotinib): -0.061
log2 fold change [1]: 0.21
log2 fold change [2]: -0.107
log2 fold change [3]: 0.367
log2 fold change [4]: 0.088
log2 fold change [5]: 0.031
log2 fold change [6]: 0.063
log2 fold change [7]: 0.065
log2 fold change [8]: 0.01
log2 fold change [9]: 0.031

PRKD2 isoform 3 (UniProt Q9BZL6)
log2 fold change (erlotinib): 0.04
log2 fold change [1]: 0.214
log2 fold change [2]: 0.022
log2 fold change [3]: 0.055
log2 fold change [4]: 0.003
log2 fold change [5]: 0.004
log2 fold change [6]: -0.126
log2 fold change [7]: -0.347
log2 fold change [8]: -0.04
log2 fold change [9]: -0.075

PATL1 (UniProt Q86TB9)
log2 fold change (erlotinib): 0.044
log2 fold change [1]: 0.13
log2 fold change [2]: -0.021
log2 fold change [3]: 0.048
log2 fold change [4]: 0.01
log2 fold change [5]: -0.233
log2 fold change [6]: -0.075
log2 fold change [7]: 0.029
log2 fold change [8]: -0.071
log2 fold change [9]: -0.052
